The whole screen tested about 330,000 compounds, of which about 590 (0.18%) were called active. What follows is part of a selection rich in actives, with near analogues and random picks from the rest. Unmarked numbers belong to inactive results.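 Rule for the calls: active = superoxide response under a set limit, about three screen SD below normal (cut at about 65% in these data); inactive = the rest.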

This assay can be described thus: yeast aging ROS inhibitors as calorie-restriction mimetics – HTS, primary screen (AID 2690).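 Note: yeast aged for seven days with compound at 30 °C before DHE staining; 100% = average MFI of all compound-treated wells on the plate with controls excluded.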 The following applies: S. cerevisiae aged cells, superoxide DHE fluorescence; at 10 µM; active compounds read low.
With `CC(=O)NC1=NN(C(C)=O)C(C)(c2ccc(C)cc2)S1` (stereo unspecified), the superoxide response (% of plate mean) is 108%.

Regarding `COc1ccc(/C=C/CN2CCCC(C(=O)c3cc(F)ccc3F)C2)cc1` (stereo unspecified), the superoxide response (% of plate mean) is 100%. To `CCC(=O)N(C)C(c1ccccc1Cl)c1nnnn1-c1c(C)cccc1C` (stereo unspecified) belongs 107%.

In the case of `O=C(Nc1cccc(Cl)c1Cl)c1ccccc1NC(=O)C1CC=CCC1C(=O)O` (stereo unspecified), the superoxide response (% of plate mean) is 64.3% (active). Take `CSc1sc(C(=O)NNC(=O)c2ccc(Cl)cc2)c2c1C=CCC2`: the superoxide response (% of plate mean) was 61.9% (active). `CC(=O)C[C@@H](O)CC(=O)[C@H]1OC(=O)CCCCCCc2ccccc21`: the superoxide response (% of plate mean) is 62.5% (active). Take `Cc1ccc(NC(=O)Cn2nc(C)c3ccccc3c2=O)c(C)c1`: the superoxide response (% of plate mean) was 54.4% (active).

With `COCCC(=O)N1CCC(Oc2ccc(C(=O)NCc3ccon3)cc2)CC1`, the superoxide response (% of plate mean) was 92%. To `COc1cccc(NC(=S)NCCCN2CCOCC2)c1` belongs 96.1%. Consider `COc1ccc(/C(C)=N/Nc2cc(C(F)(F)F)ccc2Cl)c(OC)c1`, for which the superoxide response (% of plate mean) was 87.7%. To `O=C(NC1CCC(O)CC1)c1ccc(S(=O)(=O)NCc2ccco2)cc1` (stereo unspecified) belongs 102%; to `CC(C)(C)NC(=O)COc1ccc(CNc2ccc3[nH]c(=O)[nH]c3c2)cc1`, 60.8% (active); to `O=c1c2cc([N+](=O)[O-])ccc2nc2n1CCC2`, 108%. For the compound `COc1ccc2[nH]c(=O)c(CNc3ccc(C)c(C)c3)cc2c1`, the superoxide response (% of plate mean) is 96.3%. The figure for `COc1cccc(NC(=O)[C@H](Cc2c[nH]c3ccccc23)NC(=O)[C@@H]2Cc3ccccc3CN2)c1` is 113%; for `Cc1ccc(-c2nc(CS(=O)CC(=O)N3CCN(c4ncccn4)CC3)c(C)o2)cc1` (stereo unspecified) it is 63.9% (active); for `C/C(CC(=O)NC(C)(C)C)=N\NC(=O)c1ccco1` it is 92.3%. To `Cc1ccc(S(=O)(=O)N(CC(=O)NCc2ccco2)c2ccccc2C)cc1` belongs 111%; to `COc1ccc(-c2cc(C(=O)N(C)Cc3ccc(OC)c(OC)c3OC)c3ccccc3n2)cc1OC`, 96.5%. The figure for `COC(=O)c1ccc(NC(=O)CSc2nncc3ccc(OC)c(OC)c23)cc1` is 119%; for `Cc1ccc2c(cnn2C(=O)CCC(=O)NC2CCCC2)c1` it is 96.7%; for `CC(C(=O)N=Nc1c(O)n(C)c2ccc(Br)cc12)n1cnc2ccccc2c1=O` (stereo unspecified) it is 89.3%.

With `COc1cccc(N(Cc2nnc3n2CCCCC3)C(=O)Nc2ccccc2F)c1`, the superoxide response (% of plate mean) is 107%. The figure for `O=C(CCc1ccccc1)Nc1ccc(NC(=O)C2CCCCC2)nc1` is 91.3%. As to `O=C1CCCCC1C(=O)c1ccccc1` (stereo unspecified), the superoxide response (% of plate mean) is 88.5%. The figure for `CN1CCN(CC(=O)C23CC4CC(CC(C4)C2)C3)CC1` is 101%; for `CC(=O)c1ccc(N2CCN(S(=O)(=O)c3ccc4c(c3)CC(=O)N4C)CC2)cc1` it is 97.6%; for `O=C(O)CC/C(=N\NC(=O)c1ccc(F)cc1)c1ccc(Br)cc1` it is 97.4%.

As for `COc1ccccc1C(=O)Nc1ccnn1C1CCN(Cc2cnn(C)c2)CC1`, the superoxide response (% of plate mean) is 92%. The figure for `C/C(CC(=O)NC(C)c1ccccc1)=N\NC(N)=S` (stereo unspecified) is 105%; for `Cc1ccc(-c2nc(CSCC(=O)NC3CCN(Cc4ccccc4)CC3)c(C)o2)cc1` it is 58.7% (active). Regarding `CCn1c2ccccc2c2cc(CC(N)=O)ccc21`, the superoxide response (% of plate mean) was 105%. The figure for `CN(C)C(=O)c1coc2nc3ccccc3nc12` is 90.3%; for `Cc1cc2c(C)nc(N/N=C/c3ccccc3)nc2o1` it is 97.9%. The figure for `O=C(Oc1c(-c2ccco2)oc2ccccc2c1=O)c1cccnc1` is 104%; for `C/C(=N\NS(=O)(=O)c1cccc([N+](=O)[O-])c1)c1cc2ccccc2o1` it is 107%; for `Cc1ccc(-c2nc(CS(=O)CC(=O)NC3CCCC3)c(C)o2)cc1` (stereo unspecified) it is 108%. For `Cc1nn(CC(=O)Nc2ccc(F)cc2)c(=O)c2ccccc12`, the superoxide response (% of plate mean) is 98.5%. The figure for `CC(C)(C)C(=O)NC1CC2CCCC(C1)N2C(=O)Nc1ccccc1F` (stereo unspecified) is 103%. To `O=C(Nc1ccc(Br)cn1)c1ccc([N+](=O)[O-])o1` belongs 118%; to `CCn1nccc1C(=O)Nc1ccc(S(=O)(=O)NC23CC4CC(CC(C4)C2)C3)cc1`, 114%. To `OCCC1CN(Cc2cnc(-c3ccccc3)s2)CCN1CCc1ccccc1` (stereo unspecified) belongs 88.7%; to `CN(C)C1=NC[C@H](Cc2ccccc2)N1CCc1ccc(F)cc1`, 98.7%; to `Cc1c2cn[nH]c(=O)c2c(C)n1Cc1ccc(F)cc1`, 86.5%.

Consider `Clc1ccc2nc(CSc3ccccc3)cn2c1`, for which the superoxide response (% of plate mean) is 99.1%. For `CC1CC(C)CN(C(=O)CSc2ccsc2[N+](=O)[O-])C1` (stereo unspecified), the superoxide response (% of plate mean) was 155%.

Consider `CCC1(CC)C(=O)C2=C3C1[C@H](C(=O)OC)C=C(C(=O)OC)C[C@H]3[C@H]1C(=O)N(Cc3ccccc3)C(=O)[C@H]1[C@H]2C` (stereo partly specified), for which the superoxide response (% of plate mean) was 107%.

As to `CCc1cc(-c2n[nH]c(=S)n2CC(C)C)cs1`, the superoxide response (% of plate mean) is 87.8%.

Consider `COC(=O)CNc1nc(Cl)nc(N2CCC(C)CC2)n1`, for which the superoxide response (% of plate mean) was 51% (active). The figure for `C=CCn1c(SCc2ccccc2)nc2c1c(=O)[nH]c(=O)n2C` is 102%. The figure for `Cc1cc(OCc2cc(C(=O)NCc3cc(C(C)C)no3)no2)cc(C)c1Cl` is 111%; for `Cc1ccccc1N1CCN(S(=O)(=O)c2ccc3ccccc3c2)CC1` it is 95.3%. To `CN1CCN(c2cc3c(cc2F)c(=O)c(C(=O)O)cn3CCF)CC1` belongs 60.4% (active); to `Nc1nnn(CC(=O)N/N=C/c2ccc(O)cc2)n1`, 92.6%; to `Cc1c(NC(=O)CSCc2ccccc2)cccc1C(=O)O`, 116%. As for `CC(C)Oc1ccc(C(=O)Nc2cc(=O)n(C)c(=O)n2C)cc1`, the superoxide response (% of plate mean) was 99.9%. The figure for `O=[N+]([O-])c1ccc2c(c1)Nc1nc3ccccc3nc1N2` is 61.2% (active); for `Cc1ccc(NC(=O)CN2CCC3(O)CCCCC3C2c2ccc3c(c2)OCO3)c(C)c1` (stereo unspecified) it is 95%; for `CCCCOC(=O)Nc1sc2nc(C)cc(C)c2c1-n1cccc1` it is 113%. On to `O=[N+]([O-])/C(N=Nc1ccccc1)=N\Nc1ccccc1`, for which the superoxide response (% of plate mean) was 102%. For the compound `Cc1cc2oc(=O)cc(-c3ccccc3)c2c(C)c1-c1ccc(OC(F)(F)F)cc1`, the superoxide response (% of plate mean) was 94.1%. Take `Cc1cc(NS(=O)(=O)c2ccc(NC(=O)c3cccc(OC(F)F)c3)cc2)nc(C)n1`: the superoxide response (% of plate mean) is 103%. The figure for `O=C(Cn1nnc(-c2ccccc2)n1)N/N=C/c1ccc(-c2ccc(Cl)cc2)o1` is 92.1%; for `O=C1/C(=C/c2ccc(F)cc2)SC(=S)N1NS(=O)(=O)c1ccccc1` it is 107%; for `Cc1c(NC(=O)CN(C)CC(=O)Nc2ccc(F)c(F)c2F)c(=O)n(-c2ccccc2)n1C` it is 91.2%.

For `CC[C@]12c3[nH]c4cc(CCC(=O)N(C)C)ccc4c3CCN1C(=O)[C@@H](CC(=O)NCC13CC4CC(CC(C4)C1)C3)C[C@@H]2C(=O)N1CCN(C(=O)C2CC2)CC1`, the superoxide response (% of plate mean) was 120%. The figure for `COc1cc(NS(=O)(=O)c2ccc(NC(=O)CN3C(=O)c4ccccc4C3=O)cc2)ncn1` is 87.5%; for `O=C(NCC1CCN(Cc2ccccc2Cl)CC1)Nc1cccc(Cl)c1` it is 103%; for `Cc1cc(NC(=O)CN2C(=O)NC(CCc3ccccc3)C2=O)no1` (stereo unspecified) it is 82.4%.

Take `CC(=O)C[C@H](O)CC(=O)[C@@H]1OC(=O)[C@@H](C)C/C=C\Cc2ccccc21`: the superoxide response (% of plate mean) was 89.8%.

`O=C(COc1ccc([N+](=O)[O-])cc1Cl)Nc1ccc2[nH]c(=O)[nH]c2c1`: the superoxide response (% of plate mean) is 111%. Consider `Cn1c(Nc2ccccc2)cc(=O)n(C)c1=O`, for which the superoxide response (% of plate mean) was 33.4% (active). To `Cc1ccc(OCC(=O)Nc2ccc(N3CCN(C(=O)c4ccco4)CC3)cc2)c(C)c1` belongs 100%. To `CCc1noc(C)c1C(=O)Oc1ccc(N(C)S(=O)(=O)c2ccc(C)c(C)c2)cc1` belongs 103%; to `CSCCC(NS(=O)(=O)c1ccccc1F)C(=O)N1CC=C(c2ccccc2)CC1` (stereo unspecified), 105%.

With `COc1cc(C(=O)NCc2ccc(-n3cccc3)cc2)cc(OC)c1OC`, the superoxide response (% of plate mean) is 99.9%.

(Values after PubChem BioAssay AID2690 (NMMLSC, 2010).)
